# Screening results: PubChem BioAssay, several laboratories
# CF NFkB block – cystic fibrosis NF-kB activation inhibition. 360,000 tested, 0.86% active. KKLEB NF-kB-GFP reporter, PAF-induced, GFP fluorescence overnight. inhibition, % at 5 µM;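 active means at least 50% inhibition at 5 µM, scaled per plate between neutral and stimulator controls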;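 further: PAF is a Pseudomonas aeruginosa culture filtrate used as stimulus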
# HIF-2a inh – inhibitors of HIF-2a; 360,000 tested, 0.72% active; 786-0 RCC cells HIF-2a reporter, luciferase luminescence, overnight; inhibition, % at 18.8 µM; AID 624352;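 active means inhibition of the luminescence signal of 40% or more relative to plate controls, in a single-dose primary screen at 18.75 µM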
# KKLEB tox – reduces viability of KKLEB cystic fibrosis airway cells; activity change (cytotoxicity), % at 5 µM; AID 602141; 360,000 tested, 0.36% active; KKLEB CF airway cells viability, ATPlite luminescence, overnight; hits give low values; cells stimulated with P. aeruginosa culture filtrate;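 active means corrected activity change at or below -50% at 5 µM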
# Shn3 3UTR inh – Schnurri-3 reporter inhibition in Clone20 osteoblasts. Clone20 osteoblast Shn3 3'UTR firefly luciferase, 24 h. inhibition, % at 12.5 µM. 360,000 tested, 0.52% active;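 active means mean inhibition of at least 75% with every replicate also reaching 75%; inconclusive means mean inhibition at least 75% but some replicate below; inactive means mean inhibition below 75%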
# TRPM1 prom inh – MITF TRPM1 promoter inhibition in SK-MEL-5 cells. 330,000 tested, 0.83% active. inhibition, % at 12.5 µM. AID 488899. SK-MEL-5 TRPM1 promoter luciferase, 24 h;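 active means mean inhibition across replicates of 60% or more, whatever share of single replicates reaches that level; inconclusive means some that reach 60%, reason not given; inactive means mean inhibition across replicates below 60%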
# Peg3 promoter – reduces Peg3 promoter-driven luciferase expression in HeLa | AID 588405 | inhibition, % at 20 µM | 360,000 tested, 1.7% active | HeLa PEG-Prom luciferase reporter, luminescence, overnight;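 active means inhibition of at least 50% at 20 µM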
# Hits are given with their value; – = inactive; ? = inconclusive; · = no result given. Compounds with a hit are over-represented: about 2.8% of the library has one in this group of screens.
SMILES,CF NFkB block,HIF-2a inh,KKLEB tox,Shn3 3UTR inh,TRPM1 prom inh,Peg3 promoter
O=C(CCl)N(CCc1ccccc1)CCc1ccccc1,66.4,–,-50.5,–,–,–
CCOc1ccc(-n2c(SCC(=O)Nc3ccc(Br)cc3)nc3n[nH]c(C)c3c2=N)cc1,–,–,–,–,–,–
COc1cccc(/C=N/Nc2nc(Nc3ccc([N+](=O)[O-])cc3)nc(N3CCCC3)n2)c1O,97.1,–,–,88.7,–,62.2
Cc1ccc(CCNC(=O)c2cc(-c3ccncc3)nc3ccc(S(=O)(=O)N4CCOCC4)cc23)cc1,–,–,–,–,–,–
CCN(CC)CCn1c(=N)n(CC(=O)c2ccc(Br)s2)c2ccccc21,–,–,–,–,·,79.5
CC(C)(C)[C@@H]1COC(=O)[C@@H](NC(=O)OCC2c3ccccc3-c3ccccc32)C/C=C\C[C@@H](CC(=O)NCCO)C(=O)N1,–,–,–,86,–,–
NC1=NC(=O)C(=Cc2ccccc2)S1,–,–,–,–,–,–
Oc1ccc(-c2nc3c4c(ncn3n2)-c2ccccc2CC42CCCC2)cc1,–,–,–,–,–,110.7
Cn1nc(C#N)c(=O)[nH]c1=O,–,–,–,–,–,–
CCOC(=O)c1ccccc1NC(=O)COc1ccccc1,–,–,–,–,–,68.3
NC(=O)c1cc([N+](=O)[O-])ccc1NCc1ccc(F)cc1,–,–,–,–,·,–
Cc1ccc(-c2cc(C(=O)N3CCN(c4ncccn4)CC3)c3cc(Br)ccc3n2)o1,–,–,–,–,–,52
CC(OC(=O)CSc1ccccc1)C(=O)NC1CCCCC1C (configuration not stated),–,–,–,–,–,–
COC(=O)C1=C[C@@H](C(=O)OC)[C@@H]2C3=C(C(=O)C2(C)C)[C@H](C)n2c(=O)n(-c4ccccc4)c(=O)n2[C@@H]3C1,–,–,–,–,–,–
O=C(O)CCNC(=O)CCCn1nnc2ccccc2c1=O,–,–,–,–,–,–
CCOC(=O)[C@]12CCCC=C1N(Cc1ccc(Cl)cc1Cl)C(=O)[C@H](CC(=O)N1CCOCC1)C2,·,–,·,·,·,·
CCOc1ccc2[nH]c3c(NCCO)ncnc3c2c1,–,–,–,–,–,–
COc1cccc(-c2cc(NC=O)c3ncc(-c4cc(OC)c(OC)c(OC)c4)n3c2)c1,–,–,–,–,·,–
CCN(CC)c1ccc2c(cc1=O)[C@@H](NC)CCc1cc(OC)c(OC)c(OC)c1-2,–,–,–,–,66.0,–
COC(=O)CSc1ncnc2scc(-c3ccccc3)c12,–,–,–,–,–,–
COc1ccc(-n2c(C)c(C(C)=O)c3cc(OC(C)=O)ccc32)cc1,83,–,–,–,–,–
COc1ccc(C)c2sc(NC(=O)CCS(=O)(=O)c3ccccc3)nc12,–,–,–,–,–,78
Fc1ccc2[nH]c3c(N4CCN(c5ccccc5)CC4)ncnc3c2c1,–,–,–,89,–,104
CC(=O)c1c(C)[nH]c(C(=O)N2CCc3ccccc32)c1C,–,–,–,–,–,–
COc1ccc(CNC(=O)COC(=O)/C=C/c2cccc(Br)c2)cc1,–,–,–,–,–,–
SMILES,CF NFkB block,HIF-2a inh,KKLEB tox,Shn3 3UTR inh,TRPM1 prom inh,Peg3 promoter
N/C(=N\OC(=O)c1cc([N+](=O)[O-])ccc1Cl)c1cccnc1,–,–,–,–,–,61.6
C[C@@H]1CNC(=O)c2c(C(=O)NCC(=O)OC(C)(C)C)ncn21,–,–,–,–,·,–
C[C@@H]1CN([C@H](C)CO)C(=O)c2cc(NC(=O)Nc3ccc(F)cc3)ccc2O[C@@H](C)CCCCO[C@H]1CN(C)Cc1ccc(C(=O)O)cc1,–,–,–,–,·,–
O=C(CCN1CCc2ccccc2CC1)c1ccc2c(c1)OCCO2,–,–,–,–,–,106
O=C(Nc1nc2cc3c(cc2s1)OCCO3)c1ccc([N+](=O)[O-])o1,83,–,–,–,–,–
O=C1NCCN(C(=O)CCc2nnc(-c3ccsc3)o2)C1c1ccc(F)cc1 (configuration not stated),–,–,–,–,–,–
Cc1ccc(C)c(C(O)c2ncc(-c3ccc4ccccc4c3)[nH]2)c1 (configuration not stated),–,–,–,–,·,–
CN(C)CCCN1C(=O)c2cccc3cccc(c23)C1=O,–,–,–,–,–,–
C=CCNc1nc(Nc2ccc([N+](=O)[O-])cc2)nc(N2CCCC2)n1,–,–,–,–,–,56
CC(C)C(=O)N1CCN(c2ccc(NC(=O)COc3ccccc3[N+](=O)[O-])cc2)CC1,–,–,–,–,–,90.8
COc1ccc(C(=O)c2c(C(F)(F)F)oc3c2C(=O)c2ccccc2C3=O)cc1OC,88,–,-65,89,90,89
COc1cc(/C=C/C(=O)NC(C)(C)C)ccc1OCc1ccccc1,–,–,–,–,–,–
COc1cc(OC)nc(Nc2nc(C(N)Cc3ccc(F)cc3)cs2)n1 (configuration not stated),–,–,–,–,·,96
COCCN=c1scc(-c2cc(OC)c(OC)c(OC)c2)n1/N=C/c1c(C)[nH]c2ccccc12,–,–,–,–,–,53
CN1CCN(CC(=O)Nc2ccc([N+](=O)[O-])cc2Br)CC1,–,–,–,–,–,–
COC(=O)C(Cc1ccccc1)NC(=O)CCNC(=O)c1ccco1 (configuration not stated),–,–,–,–,–,–
CCN(CC)c1ccc2c(C)c(Cl)c(=O)oc2c1,–,–,–,–,–,–
COc1cc2[nH]c3c(N4CCN(c5ccccn5)CC4)ncnc3c2cc1OC,–,–,–,–,–,100
O=C(COC(=O)c1ccc(F)c(S(=O)(=O)N2CCOCC2)c1)Nc1ccc2c(c1)OCO2,–,–,–,–,–,–
COc1ccc(NC(=O)N(C)C[C@H]2Oc3ncc(Br)cc3C(=O)N([C@H](C)CO)C[C@@H]2C)cc1,–,–,–,–,·,–
N/C(=N\OC(=O)c1cccc(C(F)(F)F)c1)c1cnccn1,–,–,–,–,–,–
CCOCc1c(C(=O)NC2=Nc3ccccc3NC(CC)=C2C(=O)OCC)oc2ccccc12,86,–,-99,–,–,66
